FMDV inh: blocks foot and mouth disease virus; FMDV antiviral cell-based qHTS; Potency, µM (series often up to 57.9 µM), for the others: at the highest dose activity change, negative = inhibition, hits mostly inhibitors; 410,000 tested, 1.2% active; AID 1159524; calls by dose curve; tested in HEK293T cells; note: read-out not given here; potency is the fitted concentration of half-maximal effect; nearly all actives have a fitted effect of over 45% in size
Vaccinia Venus: vaccinia inhibition (Venus reporter). Vaccinia virus Venus reporter expression, fluorescence. Potency, µM (series often up to 36.5 µM), for inactives: at the highest dose activity change, negative = inhibition, most hits filed as inhibitors. 330,000 tested, 0.46% active; calls by dose curve; tested in A549 cells; note: potency is the fitted concentration of half-maximal effect; nearly all actives have a fitted effect of over 30% in size
Vaccinia mCherry: vaccinia inhibition (mCherry reporter); AID 720579; Vaccinia virus mCherry reporter infection, fluorescence; 310,000 tested, 0.63% active; Potency, µM (titrated, usually from 36.5 µM), for inactives: top-dose activity change, negative = inhibition, actives largely listed as inhibitors; calls by dose curve; tested in A549 cells; note: potency is the fitted concentration of half-maximal effect; nearly all actives have a fitted effect of over 35% in size
HCV inh: blocks hepatitis C virus | AID 651820 | Huh7.5.1 HCVcc-Cre infection, luciferase reporter, 44 h | 340,000 tested, 3.4% active | Potency, µM (titrated, usually from 41.8 µM), inactives show at the top dose activity change, negative = inhibition, actives largely listed as inhibitors; note: potency is the fitted concentration of half-maximal effect
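Whole-lifecycle infectious HCVcc-Cre system; cells 1,000/well, compound then virus (~0.5 moi) added 4 h after plating, 44 h culture. Luciferase read 15 sec following 15 min substrate incubation, room temp.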
HCMV antiviral: blocks human cytomegalovirus replication. HFF cells, HCMV-luciferase reporter, 72 h; hits give low values. 410,000 tested, 4.5% active. activity change, negative = inhibition, % at 57.5 µM; in the data active = activity change below about -60%; inconclusive = no clear call, values can overlap the other calls; inactive = above about -39%
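Compounds were evaluated in HFFs infected with an HCMV luciferase reporter virus (MOI 1 PFU/cell). Luciferase in lysates collected 72 h post infection served as the replication measure.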
Sm TGR inh: S. mansoni TGR enzyme inhibition. Potency, µM (titrated, usually from 114 µM), without a hit: at the highest dose activity change, negative = inhibition, usual class: inhibitors. purified TGR, DTNB reduction, TNB absorbance 405 nm. AID 485364. 360,000 tested, 3% active; note: potency is the fitted concentration of half-maximal effect; nearly all actives have a fitted effect of over 60% in size
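Kinetic colorimetric format: TGR-catalysed, NADPH-driven DTNB reduction monitored via TNB absorbance. Enzyme dispensed at 20 nM; compound exposure 15 min at room temperature before reaction start.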
* = called active by the depositor; [ ] = remark or other dose. A selection: hits, their analogues and other compounds. The true share with any hit is near 9.3%. Unless noted, calls come from the whole dose curve; as a rule, active = well fitted curve in the direction sought with a large enough effect; inconclusive = small, poorly fitted or top-dose-only effect, or another doubt; inactive = no such curve, though single readings can be large; an effect the other way counts as inactive or inconclusive. % is set by controls: 0 for no effect and ±100 for the full control effect.

How did COC(=O)c1cc(=O)n(CCc2ccc(OC)cc2)c(=Nc2ccc(F)c(Cl)c2)s1 do in these assays?
FMDV inh: 22.4µM*; Vaccinia Venus: -1.2%; Vaccinia mCherry: -18.0%; HCV inh: inconclusive; HCMV antiviral: inconclusive; Sm TGR inh: 2.1%

How did O=S1(=O)N[C@@H](CC2=CCCCC2)C2CCCCC2O1 (stereo partly specified) do in these assays?
FMDV inh: 40.0%; Vaccinia Venus: -12.3%; Vaccinia mCherry: -1.5%; HCV inh: 39.4%; HCMV antiviral: -13.1; Sm TGR inh: 0.5%

What do the screens show for `COc1cccc(/C=C/C(=O)OCC(=O)c2ccc(S(=O)(=O)N3CCCCC3)cc2)c1OC`?
FMDV inh: -18.7%; HCV inh: -11.7%; HCMV antiviral: -23.6; Sm TGR inh: -1.6%

How did CC1=Nc2cc(C(=O)NC3CCCCC3)ccc2Sc2ccc(Cl)cc21 do in these assays?
FMDV inh: -20.4%; Vaccinia Venus: -22.8%[7.34 µM]; Vaccinia mCherry: -26.7%[7.34 µM]; HCMV antiviral: -86.7*; Sm TGR inh: -6.1%

Results for CCN(CC(=O)NCc1ccc(F)cc1)C(=O)/C=C/c1ccc(S(=O)(=O)N(CC)CC)cc1 ?
FMDV inh: -13.6%; Vaccinia Venus: -9.5%; Vaccinia mCherry: -11.9%; HCV inh: inconclusive; HCMV antiviral: 83.6; Sm TGR inh: 2.1%

Results for COc1ccc(CCNC(=O)COC(=O)C2COc3ccccc3O2)cc1 (stereo unspecified) ?
FMDV inh: -0.6%; HCV inh: 9.5%; HCMV antiviral: 0.0; Sm TGR inh: 3.4%

Results for CC1CCCCN1C(=O)CSc1nc(-c2ccccc2)cn1N (stereo unspecified) ?
FMDV inh: 34.2%; Vaccinia Venus: -8.1%; Vaccinia mCherry: inactive; HCV inh: 4.7%; HCMV antiviral: 22.6; Sm TGR inh: 1.2%

Results for CCOC(=O)c1c(C)oc2c1c1c(c3ccccc32)OCN(CCCC(=O)O)C1 ?
FMDV inh: 25.2%; HCV inh: 10µM*; HCMV antiviral: 124.7; Sm TGR inh: -1.6%

How did Cc1ccc(/C=C/C(=O)Nc2cccc(S(=O)(=O)N3CCOCC3)c2)o1 do in these assays?
FMDV inh: 23.7%; Vaccinia Venus: -12.6%; Vaccinia mCherry: -5.4%; HCV inh: -6.7%; HCMV antiviral: 4.1; Sm TGR inh: 11.2µM*

What do the screens show for `c1ccc(OCc2nnc3n2N=C(c2ccccc2)CS3)cc1`?
FMDV inh: 2.2%; Vaccinia Venus: -6.1%; Vaccinia mCherry: -3.9%; HCV inh: -19.8%; HCMV antiviral: 79.7; Sm TGR inh: 3.6%

Results for COc1ccc(OC)c(CN2CCC3(CCC(CNC(=O)c4ccco4)O3)CC2)c1 (stereo unspecified) ?
FMDV inh: -7.6%; Vaccinia Venus: -1.3%; Vaccinia mCherry: -13.4%

What do the screens show for `Cc1cccc(NC(=O)N2CCN(Cc3ccc4c(c3)OCO4)CC2)c1C`?
FMDV inh: -21.4%; HCV inh: 13.2%; HCMV antiviral: -74.8*; Sm TGR inh: -0.2%

What do the screens show for `COC(=O)c1ccc(Cn2cc(/C=C\[N+](=O)[O-])c3ccccc32)o1`?
FMDV inh: 39.8µM*; Vaccinia Venus: -1.8%; Vaccinia mCherry: inactive; HCV inh: 9.4%; HCMV antiviral: -16.1; Sm TGR inh: -29.8%

What do the screens show for `CSc1ccccc1NC(=O)CN(C)CC(=O)NCc1ccccc1`?
FMDV inh: -5.5%; Vaccinia Venus: 8.9%; Vaccinia mCherry: inactive; HCV inh: 22.2%; HCMV antiviral: -84.2*; Sm TGR inh: -0.3%

Results for Fc1cccc(Nc2nc(-c3ccncc3)nc3ccccc23)c1 ?
FMDV inh: 25.1µM*; HCV inh: inconclusive; HCMV antiviral: 73.4; Sm TGR inh: 5.4%

How did Cc1nc2c(Br)cc(Br)cc2c(=O)n1-c1ccccc1NC1OCC(O)C(O)C1O (stereo unspecified) do in these assays?
FMDV inh: -15.0%; Vaccinia Venus: -15.7%; Vaccinia mCherry: inactive; HCV inh: -23.7%; HCMV antiviral: -77.4*

How did Cc1cc(O)cc(O)c1-c1onc(C(F)(F)F)c1-c1cscn1 do in these assays?
FMDV inh: inconclusive; Vaccinia Venus: inconclusive; HCV inh: inconclusive; HCMV antiviral: -71.4*; Sm TGR inh: 4.2%

Results for Cc1ccc(Oc2cc([N+](=O)[O-])cc3c2C(=O)Nc2ccccc2O3)cc1 ?
FMDV inh: inconclusive; Vaccinia Venus: -9.5%; Vaccinia mCherry: inconclusive; HCV inh: 12.6µM*; HCMV antiviral: -78.0*; Sm TGR inh: -18.3%

How did N#Cc1cc(-c2ccccc2)nn1-c1ccccc1 do in these assays?
FMDV inh: 26.1%; HCV inh: inconclusive; HCMV antiviral: 21.4; Sm TGR inh: 0.631µM*

How did CNc1cncc(-c2ccc(CN(C)C)cc2)n1 do in these assays?
FMDV inh: 21.0%; Vaccinia Venus: -11.9%; Vaccinia mCherry: inactive; HCMV antiviral: 6.0

How did C/C(=N\NC(=O)C(c1ccccc1)c1ccccc1)c1ccccn1 do in these assays?
FMDV inh: inconclusive; Vaccinia Venus: inconclusive; Vaccinia mCherry: inconclusive; HCV inh: 11.2µM*; HCMV antiviral: -98.6*; Sm TGR inh: 3.7%

Results for COCCCNC(=S)N1CCN(c2nc(-c3ccccc3)cs2)CC1 ?
FMDV inh: inconclusive; HCV inh: 12.6µM*; HCMV antiviral: -67.4*; Sm TGR inh: 2.8%

What do the screens show for `CN(c1ccccc1)S(=O)(=O)c1ccc(C(=O)Nc2nnc(-c3ccc(F)cc3)o2)cc1`?
FMDV inh: -20.4%; Vaccinia Venus: -11.2%; Vaccinia mCherry: -9.1%; HCV inh: 4.7%; Sm TGR inh: 2.8%

How did COCCCNC(=O)CS(=O)Cc1nc(-c2cccc(OC)c2)oc1C (stereo unspecified) do in these assays?
FMDV inh: 5.8%; HCV inh: 3.6%; HCMV antiviral: 18.3; Sm TGR inh: 39.8µM*

Results for O=C(CCS(=O)(=O)c1nc(-c2ccc3c(c2)OCO3)cc(C(F)(F)F)n1)Nc1ccccc1F ?
FMDV inh: inconclusive; Vaccinia Venus: -19.9%; Vaccinia mCherry: -3.6%; HCMV antiviral: 2.2; Sm TGR inh: inconclusive

What do the screens show for `O=C(c1ccc(C(F)(F)F)cc1)N1CCC(=O)N(C(COCc2ccccc2)Cc2ccccc2)CC1` (stereo unspecified)?
FMDV inh: -16.2%; Vaccinia Venus: -22.0%; Vaccinia mCherry: -13.7%; HCV inh: 0.6%[8.37 µM]; HCMV antiviral: -5.6; Sm TGR inh: -4.5%

How did Cc1ccc(CNC(=O)c2ccc(N3CCC4(CC3)CC(c3cccc(Br)c3)=NO4)c(N)c2)cc1 do in these assays?
FMDV inh: -24.3%; Vaccinia Venus: inconclusive; Vaccinia mCherry: inconclusive; HCV inh: inconclusive; HCMV antiviral: -11.6; Sm TGR inh: -2.8%

High-throughput results: PubChem BioAssay, National Center for Advancing Translational Sciences (NCATS)
